Test results reported in PubChem BioAssay (NCI).
About 83,000 compounds went through this panel and 20% of them were active in at least one assay; those are over-represented in the sample as a whole.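 Plates (96-well) were seeded with cells, treated with compound at one concentration, and incubated for 48 hours before percent growth was determined.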 A number with no mark means an inactive call. Active and inactive are the calls of the source. The calls were made as follows: active = growth percent below 10; inactive = the rest.

Each compound was assayed on EKVX NSCLC (assay: NCI-60 one-dose screen, 48 h (100 = growth as untreated, 0 = no growth, -100 = all killed)). Conditions: 10 µM unless noted.

| SMILES | growth |
| --- | --- |
| COc1cc2cc(NCc3ccc(Cl)cc3)nc(C)c2cc1OC | 64.9% |
| CC(=O)c1cnc2ccc(-c3cc(Cl)c(O)c(Cl)c3)nc2c1NC1CCC(CN(C)C)CC1 (configuration not stated) | -15.9% [2.5 µM] (active) |
| CCN(CC)c1cc2oc3cc(N)cc(=N)c-3nc2cc1C | 50.5% |
| CO[C@H]1C[C@@H]2CC[C@@H](C)[C@@](O)(O2)C(=O)C(=O)N2CCCC[C@H]2C(=O)O[C@H]([C@H](C)C[C@@H]2CC[C@@H](O)[C@H](OC)C2)CC(=O)[C@H](C)/C=C(\C)[C@@H](O)[C@@H](OC)C(=O)[C@H](C)C[C@H](C)\C=C/C=C/C=C/1C | 35.8% |
| COc1cccc(NC(=O)Nc2ccc(Nc3ncnc4sc5c(c34)CCN(C(=O)CCl)C5)cc2)c1 | 109% |
| CCN(CC)CCNC(=O)c1c(C)[nH]c(/C=C2\C(=O)Nc3ccc(F)cc32)c1C | 17.8% |
| CO[C@@H](C)Cn1c(=O)n(C)c2cnc3ccc(-c4cncc(C(C)(C)O)c4)cc3c21 | 4.47% (active) |
| Cc1c(N)ccc(-c2ccc(N)c(C)c2S(=O)(=O)O)c1S(=O)(=O)O | 111% |
| CNC(=O)c1cc(Oc2ccc(NC(=O)Nc3ccc(Cl)c(C(F)(F)F)c3)c(F)c2)ccn1 | -3.92% (active) |
| COCCOc1cnc2ccn([C@H](C)c3nnc4c(F)cc(-c5cnn(C)c5)cn34)c(=O)c2c1 | 96% |
| N#Cc1c(-c2ccc(Cl)cc2)csc1NC(=O)Nc1cccc(C(F)(F)F)c1 | 17.3% |
| CC(=O)C1CC(C)CCC1C(C)C (configuration not stated) | 106% |
